Source: PubChem BioAssay (National Center for Advancing Translational Sciences (NCATS))
This is a sample that favours compounds with a hit; in the whole collection about 9.4% have one here.
ELG1 repair inh: qHTS screen for small molecules that inhibit ELG1-dependent DNA repair in human embryonic kidney (HEK293T) cells expressing luciferase-tagged ELG1; Potency, µM (doses to about 46.1 µM), for the others: top-dose activity change, negative = inhibition, hits mostly inhibitors; 330,000 compounds, 2.3% hits; HEK293T ELG1-luciferase reporter, luminescence, 16 h; DNA damage induced by 5-fluorouridine; also: % is scaled to controls: 0 for no effect and ±100 for the full control effect; nearly all actives have a fitted effect of over 55% in size
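Reporter activity after DNA damage by 5-fluorouridine is monitored. Compound-treated cells incubate 16 hr at 37 °C, then ONE-Glo is added for 30 min before luminescence reading.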
ELG1 genotox: qHTS screen for small molecules that induce genotoxicity in human embryonic kidney (HEK293T) cells expressing luciferase-tagged ELG1; HEK293T ELG1-luciferase reporter, luminescence, 16 h; Potency, µM (doses to about 46 µM), for the others: top-dose activity change, positive = activation, hits mostly activators; 330,000 compounds, 1.3% hits; AID 504466, 2011; also: % of control where 0% means no effect; nearly all actives have a fitted effect of over 60% in size
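16 hr compound incubation (37 °C, 5% CO2) of HEK293T cells carrying luciferase-tagged ELG1; luciferase then measured by ONE-Glo luminescence after 30 min at RT.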
FLuc counter: qHTS profiling assay for firefly luciferase inhibitor/activator using purifed enzyme and Km concentrations of substrates (counterscreen for miR-21 project). Luciferin 4-monooxygenase (Photinus pyralis), P08659. AID 588342, 2011. 360,000 compounds, 6.9% hits. Potency, µM (top dose mostly 57.5 µM), without a hit: top-dose activity change, negative = inhibition, most hits filed as inhibitors. purified FLuc, Km substrates, luminescence inhibition;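 also: plate controls were vehicle for no effect and reference inhibitor for full effect; nearly all actives have a fitted effect of over 55% in size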
Target sequence (P08659 whole entry, looked up): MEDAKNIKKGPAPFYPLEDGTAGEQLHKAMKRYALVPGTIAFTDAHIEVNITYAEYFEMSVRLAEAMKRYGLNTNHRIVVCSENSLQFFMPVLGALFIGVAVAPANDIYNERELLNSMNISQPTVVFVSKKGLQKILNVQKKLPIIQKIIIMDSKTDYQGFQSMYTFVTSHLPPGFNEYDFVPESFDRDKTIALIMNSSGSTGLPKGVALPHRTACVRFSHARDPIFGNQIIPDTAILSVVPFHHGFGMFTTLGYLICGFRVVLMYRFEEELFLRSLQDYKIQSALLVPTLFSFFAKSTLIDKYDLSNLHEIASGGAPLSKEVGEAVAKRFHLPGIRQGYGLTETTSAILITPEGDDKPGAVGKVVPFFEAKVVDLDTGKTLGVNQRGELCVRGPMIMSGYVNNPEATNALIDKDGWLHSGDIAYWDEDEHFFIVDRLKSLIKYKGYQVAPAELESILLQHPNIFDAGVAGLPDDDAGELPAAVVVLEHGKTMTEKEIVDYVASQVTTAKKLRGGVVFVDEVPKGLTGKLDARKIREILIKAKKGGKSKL
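Purified P. pyralis luciferase (10nM final) with 10uM D-luciferin and 10uM ATP (Km levels) in 50mM Tris acetate pH 7.5, 10mM Mg acetate, 0.01% Tween-20, 0.05% BSA; qHTS 6-point titration, ~60 µM downward; luminescence read.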
SMN2 splice up: qHTS Assay for Enhancers of SMN2 Splice Variant Expression | HEK293 SMN2-luciferase splicing reporter, luminescence, 30-36 h | Potency, µM (highest dose often 46.1 µM), for the others: top-dose activity change, positive = activation, actives largely listed as activators | 210,000 compounds, 2.8% hits; also: % of control where 0% means no effect; nearly all actives have a fitted effect of over 55% in size
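qHTS luciferase splicing reporter: luminescence rises when SMN2 exon 7 is included in transfected HEK293 cells. Compound exposure lasted 30-36 h at 37C, with 4.5 mM final sodium butyrate as control, followed by a ONE-Glo read.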
Rab9 prom act: qHTS Assay for Rab9 Promoter Activators; Huh7 Rab9 promoter-luciferase reporter, luminescence, 24 h; 320,000 compounds, 2.8% hits; Potency, µM (top dose mostly 9.22 µM), without a hit: top-dose activation, negative = inhibition, most hits filed as activators; AID 485297, 2010; also: % of control where 0% means no effect; nearly all actives have a fitted effect of over 60% in size
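Huh7 cells stably carrying a Rab9 promoter-luciferase reporter, 1500 cells per well in OP-MEM I with 10% FBS, treated with compound 24 hours at 37C. Luciferase activity read by luminescence after 10 minutes with Amplite reagent.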
NPC1 promoter act: qHTS Assay for NPC1 Promoter Activators. 320,000 compounds, 2.4% hits. Huh7 NPC1 promoter luciferase reporter, 24 h. Potency, µM (highest dose often 9.22 µM), without a hit: at the highest dose activation, most hits filed as activators; also: % of control where 0% means no effect; nearly all actives have a fitted effect of over 60% in size
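Compounds in DMSO were transferred onto Huh7 NPC1-luciferase reporter cells pre-incubated 2 h; after 24 h at 37 °C, Amplite reagent was dispensed and luminescence recorded 10 min later.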
An asterisk follows results filed as active; ? = inconclusive; . = not tested or not shown; [ ] = dose if it differs, or a comment. Calls follow the shape of the dose curve; as a rule, active = well fitted curve in the direction sought with a large enough effect; inconclusive = small, poorly fitted or top-dose-only effect, or another doubt; inactive = no such curve, though single readings can be large; an effect the other way counts as inactive or inconclusive. Potency is read from the fitted curve at half-maximal effect.

SMILES	ELG1 repair inh	ELG1 genotox	FLuc counter	SMN2 splice up	Rab9 prom act	NPC1 promoter act
Cc1cc(C)n(-c2ccc(C(=O)Nc3cccc(S(=O)(=O)N(C)C)c3)cc2)n1	9.2µM*	-7%	?	-66%	-19%	-14%
CC(=O)c1cnc(-c2ccccn2)s1	-1%	-7%	-15%	16%	0%	1%
COc1ccccc1NC(=O)C(=O)c1cn(CC(=O)N2CCCC2)c2ccccc12	?	13%	4.8µM*	.	?	?
Cc1ccc(C(=O)NCCc2ccc(F)cc2)s1	?	?	9.5µM*	4.5µM*	2.8µM*	1.4µM*
Cc1cccc(CNC(=O)Cn2ccc3cc(S(=O)(=O)N4CCC(C)CC4)ccc32)c1	.	.	2%	.	.	.
Cc1nc(-c2ccccc2)cs1	-2%	0%	-14%	15%	0%	-4%
O=c1[nH]c(C2CCN(S(=O)(=O)Cc3ccccc3)CC2)nc2c1nnn2Cc1cccc(Cl)c1	-8%	1%	-2%	.	-7%	1%
COc1cc(C(=O)NS(=O)(=O)c2ccccc2C)ccc1Cc1cn(C)c2ccc(NC(=O)OC3CCCC3)cc12	.	.	11µM*	.	0%	6%
COc1ccc(OCC(O)CNC(=O)c2c(-c3ccccc3)noc2C)cc1 (centres undefined)	-7%	0%	1%	.	-2%	-1%
O=C(O)c1cccc(-n2cccc2/C=C2/NC(=O)N(c3cccc(Cl)c3)C2=O)c1	1%	0%	-7%	.	-5%	3%
Cc1c(Cl)cccc1NC(=O)N1CCOc2ccccc21	.	.	1%	.	.	.
CCc1ccccc1NC(=O)c1ccc(=O)n(Cc2ccc(F)cc2)c1	.	.	-1%	.	.	.
N/C(=N\N=C\c1ccc(O)c(O)c1)c1nonc1N	?	?	15µM*	.	?	?
Cc1ccc(C(=O)Nc2sc3c(c2C(=O)NCc2ccco2)CCCC3)cc1	?	13%	-18%	12%	1%	-3%
Cc1ccc(C(=O)/C=C/Nc2ccccc2C(N)=O)cc1	?	6.5µM*	0.13µM*	0.71µM*	0.32µM*	0.63µM*
O=c1c2c3c(sc2nc(NCCO)n1Cc1ccco1)CCCCC3	?	17%	15µM*	41%	13%	14%
CCCS(=O)(=O)O	.	.	.	-5%[9.22 µM]	.	.
CCOC(=O)c1sc(NC(=O)c2ccc(CC)s2)nc1C	?	2.6µM*	?	2µM*	23%	-3%
CCOC(=O)c1cnn(-c2ccc(C(=O)Nc3cc(OC)c(OC)c(OC)c3)cc2)c1N	.	.	3%	.	.	.
O=C(N/N=C/c1c(-c2ccccc2)[nH]c2ccccc12)c1cccnc1	-12%	-2%	3µM*	?	15%	1%
Cc1c(C(=O)O)sc2nc(/C=C/c3cccc(O)c3)[nH]c(=O)c12	1%	0%	17µM*	.	-7%[1.84 µM]	-12%
COc1cccc(OC)c1C(=O)Nc1cccc(NC(=O)c2cccs2)c1	-26%	-22%	?	.	9%	13%
CSc1ccccc1OCc1cc(C(=O)NC(C)Cc2cccc(C)n2)no1 (centres undefined)	?	-10%	19µM*	.	?	?
O=c1c(-c2cc3ccccc3o2)[n+]([O-])c2ccccc2n1OCc1ccccn1	?	?	12µM*	?	?	?
c1ccc(-n2cnc3cc(NCc4ccco4)ccc32)cc1	?	?	9.5µM*	13µM*	?	?
SMILES	ELG1 repair inh	ELG1 genotox	FLuc counter	SMN2 splice up	Rab9 prom act	NPC1 promoter act
COC(=O)[C@@H](Cc1c[nH]c2ccccc12)NC(=O)c1ccc2c(c1)OCO2	10%	?	0.48µM*	.	3%	1%
COc1ccc(C(=O)Cc2ccc(F)cc2)c(OC)c1	?	?	17µM*	?	?	?
COC(=O)/C=C/c1ccc2c(c1)OCO2	-12%	7%	?	17%	-3%	-2%
Cc1ccn2cc(-c3cccc([N+](=O)[O-])c3)nc2c1	?	0.46µM*	0.67µM*	1.8µM*	?	0.56µM*
O=C(NCc1ccc(F)cc1)C(=O)NCC(c1ccco1)S(=O)(=O)c1cccs1 (centres undefined)	.	.	5%	.	.	.
O=C(Cc1c(Cl)cccc1Cl)OCc1ccccn1	?	23µM*	?	.	25%	25%
Cc1ccc2nc(CCCc3nc4ccc(C)cc4[nH]3)[nH]c2c1	?	-7%	?	.	0%	1%
CCOc1ccccc1NC(=O)c1nnn(CC(=O)Nc2ccccc2CC)c1N	.	.	-1%	-2%	.	.
C=C(C)CNC(=S)Nc1nc2c(cc1C(=O)OCC)CCCC2	?	?	13µM*	4.5µM*	?	?
O=C1COc2ccc(-c3csc(NCCc4ccccc4)n3)cc2N1	?	-7%	27µM*	-51%	0%	-1%
O=C1C(=O)N(C2CCN(C(=O)c3cccc(Cl)c3)CC2)CCN1Cc1ccc(F)cc1	.	.	3%	.	.	.
COc1ccc(-c2cc(CCCC(=O)NCc3ccccn3)no2)cc1	?	10%	8.5µM*	-34%	12%	13%
Cc1cccc(/N=C/c2sc3ccccc3c2O)n1	?	4.6µM*	0.48µM*	.	?	21%
CCOC(=O)c1c(C)[nH]c(C)c1S(=O)(=O)NCC(=O)Nc1ccc(CC)cc1	.	.	7%	.	.	.
O=C1CN2CCC1C/C2=C\c1ccnc2c(Cl)cccc12 (centres undefined)	10µM*	-9%	0%	.	-3%	-1%
Cc1ccc(-n2nc3ccc(N)cc3n2)cc1C	?	0.92µM*	0.48µM*	.	0.5µM*	1.6µM*
COc1cccc(Nc2nc(-c3ccccc3)c3cc(C)ccc3n2)c1	.	.	0%	-8%	.	.
O=C(c1ccc(S(=O)(=O)c2cccc(Cl)c2)c([N+](=O)[O-])c1)N1CCN(Cc2ccccc2)CC1	?	-7%	1%	?	0%	-2%
CCCCC[C@H](O)/C=C/C=C/C=C/[C@H](O)C/C=C\CCCC(=O)O	.	.	.	5%	.	.
O=S(=O)(Nc1ccc(Cl)cc1)c1cccc2cccnc12	3%	-5%	1%	.	0%	-1%
